Measured values published in PubChem BioAssay.
Several values for one entry are separate records, joined by “and”; a condition that tells them apart may be missing. Equal values may be shown once. Activity calls are given as the source filed them.

Assay: CREB reporter modulators without forskolin, primary screen, cell-based, PC12, CRE-LacZ reporter, unstimulated (AID 1145)
Conditions: no forskolin, luminescence, 4.5 h, higher = more signal, called active from +8 up or from −8 down

z-score, inactive:
CC(CO)N1C(=O)[C@@H]2C3C(=O)OCCC=C[C@H]3OC23C=CCN(c2ccc(Cl)cc2)C(=O)[C@@H]13 (some centres undefined) 0.187 and 0.325
CCOC(=O)NN=C1C[C@@H](O)[C@@H](O)[C@@H]2[C@@H]3C(=O)N(Cc4ccc5c(c4)OCO5)C(=O)[C@@H]3CC[C@@H]12 -0.293
C=CCN(C(=O)C(c1cccs1)N(C(=O)/C=C\C(=O)O)c1ccc(CCO)cc1)C(C)(C)C (centres undefined) -0.0859 and 0.597
C=CCN(C(=O)C(c1cccs1)N(C(=O)/C=C\C(=O)O)c1c(Cl)cccc1CO)C(C)(C)C (centres undefined) 0.325 and 0.471
C=CCN(CCCCC)C(=O)C1N(c2c(Cl)cccc2CO)C(=O)C2C(C(=O)O)C3C=CC21O3 (centres undefined) 0.467 and 0.199
C=CCN(CCCC)C(=O)C(c1cccs1)N(CCOCCO)C(=O)/C=C\C(=O)O (centres undefined) -0.891 and 0.0564
CCCCCN1CC=CC23O[C@@H]4C=CCCOC(=O)C4[C@H]2C(=O)N(C(C)CO)[C@@H]3C1=O (some centres undefined) -0.48 and -0.639
COC(=O)[C@H](C)NC(=O)CCC1CC(OC(=O)NCCc2ccc(F)cc2)CC2(CCCC(COC(=O)NCCCN3CCCC3=O)O2)O1 (some centres undefined) -0.704
COC(=O)C1=C(C)N(Cc2ccccc2)C2=C(C(C)=O)C[C@@](O)(C(=O)OC)C(=O)N2[C@@H]1c1ccccc1 3.35 and 4.53
